The text below walks through data of ChEMBL document CHEMBL4513216, “Probing the Open Global Health Chemical Diversity Library for Multistage-Active Starting Points for Next-Generation Antimalarials” (ACS Infect Dis, 2020).

The whole screen tested about 69,000 compounds, of which about 8,600 (12%) showed an effect of 50% or more. Only a selection was taken, and strong results are over-represented in it overall.

For this test, the system named is Plasmodium berghei. Nature of the test: Screen against P. berghei liver stage (PbLuc), transformed with Luciferase, at 10uM. It counts as functional, HepG2. As to conditions: tested at 10 uM.
For the compound `CCn1nc(C)c2nc(C(C)C)nc(N(C)Cc3ccco3)c21`, the INHIBITION is given as 11.8%. `O=C(Cn1ccc2cc(Br)ccc21)NCc1ccc(C(=O)O)cc1`: the INHIBITION is listed as 13.5%.

For the compound `Cc1c(C(=O)N2CCC(O)(CN(C)C)C2)c2ccccc2n1C` (centres undefined), the INHIBITION was determined as 35.2%.

For the compound `CC(=O)Nc1ccc(Oc2cc(C)nc(C3CCNCC3)c2)cc1`, the INHIBITION is reported as 19.15%. With `Cc1ccsc1C(=O)N1CCc2ncc(CN3CCCC3)n2CC1` the figure was 8.6%.

Regarding `O=C(NCc1ccccn1)C1CN(c2nc3ccccc3s2)CCN1` (centres undefined), the INHIBITION stood at 58.2%. With `CS(=O)(=O)N1CCO[C@@H]2CN(C(=O)c3cccnc3)C[C@@H]2C1` the figure was 2.7%. In the case of `O=c1ccc2c([nH]1)CCC(NS(=O)(=O)C1CC1)C2` (centres undefined) it was 32.5%. With `Cn1ncc(NCc2cccc(OCC(F)(F)F)c2)c(Cl)c1=O` the figure was 99.6%; with `Cc1cnn(-c2ccc(C(=O)N3CCCC(n4ccnc4C)C3)cc2)c1` (centres undefined), 0.411%. For `O=C(NC1CC1)C1(Cc2cc(-c3ccc(F)cc3F)no2)CCOCC1`, the INHIBITION is on record as 31.6%. In the case of `O=S(=O)(c1cccs1)N1Cc2nc(CN3CCCCC3)oc2C1` it was 19.5%. In the case of `CCc1nc(CN2CC[C@@](O)(CCOC)[C@H](C)C2)cs1` it was 0.868%; in that of `CC(=O)N1CCCC1c1nccc(C)n1` (centres undefined), 21.6%; in that of `Cc1cc(Br)c(O)c(-c2nc(N3CCCCC3)sc2C)c1`, 64.9%. In the case of `CS(=O)(=O)N1CCO[C@@H]2CN(Cc3ccc(F)cc3)CC[C@@H]2C1` it was 10.5%; in that of `COCCC(=O)N1C[C@H]2CN(Cc3cccc(C)c3)C(=O)[C@H]2C1`, 14.9%; in that of `O=C(c1nn[nH]c1Nc1ccc(Cl)cc1)N1CCSCC1`, 11.8%.

As for `C1CC(CN2C[C@@H]3CC[C@H]2CN(Cc2noc(C4CCCC4)n2)C3)C1`, the INHIBITION amounted to 18.6%. With `CC(C)(C)c1n[nH]c(C2CN(C(=O)c3cnc[nH]3)CCO2)n1` (centres undefined) the figure was -42.1%; with `O=C1COC2(CCN(Cc3ccc(F)cc3)CC2)CN1`, -7.35%; with `CC(NCc1ccc(F)cc1)c1ccc(S(C)(=O)=O)cc1` (centres undefined), 25.5%. With `CCOC(=O)N1CCN(C(=O)c2sc(-c3ccccc3F)nc2C)CC1` the figure was 39.9%.

Turning to `Fc1ccc(Cn2ncc3c2CN(c2ncccn2)C3)cc1`, the INHIBITION came out at -1.91%.

Turning to `Cn1ccnc(Sc2ccccc2)c1=O`, the INHIBITION is listed as -4.13%. In the case of `CCC1COCCN1C(=O)NCc1nccn1CC(C)C` (centres undefined) it was 8.59%; in that of `Cc1ccsc1CN(Cc1ncccc1C(=O)O)C1CC1`, 31.9%; in that of `CN(C)C[C@]12COC[C@H]1CN(C(=O)Cc1ccc3c(c1)OCO3)C2`, 23.5%. In the case of `CCn1cnnc1C1CCN(C(=O)c2ccc3cc[nH]c3c2)CC1` it was 30.8%; in that of `CC(NC(=O)c1ccnn1C)c1ccc(OCC2CC2)c(F)c1` (centres undefined), 68.2%. In the case of `Cc1nnc2n1CCN(C(=O)C1CCN(Cc3ccccc3)CC1)C2` it was 35.7%; in that of `Cc1cnn(CCC(=O)N2C[C@@H]3CC[C@H]2CN(CC(=O)N(C)C)C3)c1`, 38.5%. For the compound `Cc1ccc(Sc2ccc(CN3CCC4(CCCNC4=O)C3)o2)cc1` (centres undefined), the INHIBITION stood at 90.8%. With `O=C1[C@@H]2CC[C@@H](CN(C3CSCCSC3)C2)N1Cc1cscn1` the figure was -14.9%; with `CC(C)CN1C[C@@H]2C[C@H](C(=O)NC3CCC3)[C@H](C1)O2`, 31.5%. In the case of `Cc1nc2sccn2c1CN(CCCN(C)C)Cc1ccccn1` it was -12.5%; in that of `CN(C)C(=O)N[C@@H]1CN(S(C)(=O)=O)[C@@H]2CCCO[C@@H]21`, 60%. With `O=C([C@H]1CN(Cc2ccoc2)C[C@H]2OCC[C@@H]12)N1CCCCO1` the figure was 39.4%; with `COc1ccc(Br)c(C(=O)NC(CC(=O)O)c2cccs2)c1` (centres undefined), 33.8%; with `Cc1cnn(CCNCC(O)COc2cccc(C(F)(F)F)c2)c1` (centres undefined), 37.4%. For the compound `CCCc1nc(N2CCCN(c3ccncc3)CC2)c2cnn(C)c2n1`, the INHIBITION was determined as 39.1%.

`CCOc1ccccc1C1CCCN1` (centres undefined): the INHIBITION is 15.8%.

On to `CNS(=O)(=O)CCNC(=O)[C@@]12CNC[C@@H]1CN(C1CCCC1)C2`, for which the INHIBITION was 28.7%. Regarding `Cc1nc(-c2cc(C(=O)N3CCN(C)CC3)c3ccccn23)cn1C`, the INHIBITION was 52.3%. Take `Cn1cc(CN2CCC3(CC2)COC(COc2ccccn2)C3)cn1` (centres undefined): the INHIBITION is listed as 30.3%. In the case of `CN(C)C(=O)CN1C[C@H]2CC[C@@H](C1)N(Cc1ccc3nsnc3c1)C2` it was 33.8%. In the case of `Cc1nccn1Cc1nnc(C2CCN(c3ccncc3F)CC2)n1C` it was -21.9%; in that of `O=C(c1cccc2ccnn12)N1CCC[C@H]1CN1CCCC1`, 19.8%; in that of `Cc1cc(C)nc(N2CC=C[C@H]2C(=O)NCc2ccc3c(c2)OCO3)n1`, 25.8%. Consider `COCC(=O)N1CCN(Cc2cc(F)cc(Br)c2)CC1`, for which the INHIBITION is recorded as -10.9%. In the case of `C/C=C(\C)CN1C[C@@H](NC(=O)c2ccc(F)c(F)c2)C[C@H]1C(=O)NCC` it was 52%. Take `Cc1nc(NC(=O)NC2CC(=O)N(C)C2)nn1C(C)C` (centres undefined): the INHIBITION came out at 40.6%. With `O=c1[nH]nc2c(S(=O)(=O)N3CCCCC3)cccn12` the figure was 51%.

Take `CC(C)c1nnc2ccc(N3CCCC(C(=O)Nc4nccs4)C3)nn12` (centres undefined): the INHIBITION worked out at 29%. Consider `CC(C)c1nsc(N2CCSCC2)n1`, for which the INHIBITION was -8%. In the case of `COc1cc(C)sc1C(=O)N1CCCC(n2nc(C)nc2C)C1` (centres undefined) it was 48.2%.

As to `NCCN1CCC(c2nnc(Cn3ccnc3)n2C2CC2)CC1`, the INHIBITION was 62.3%. With `CC(=O)c1ccc(S(=O)(=O)Nc2cnn(C3CCOCC3)c2)cc1` the figure was -24.1%; with `COc1ccc(C(=O)NCCN(C)C)c(I)c1`, -0.217%. In the case of `COc1ccc2cc(C3CN(C(=O)CN4CCCC4)CCO3)ccc2c1` (centres undefined) it was 64.7%. `Cc1ccc(C(=O)NCCCNS(C)(=O)=O)cc1C`: the INHIBITION is recorded as -43.2%. In the case of `CN(CCc1ccccc1)c1cnn(CC(=O)N2CCOCC2)c(=O)c1` it was 20.2%; in that of `CCCOCCN1CCN(c2ncnc3[nH]ccc23)CC1`, -24%. In the case of `N#Cc1c(Cl)nsc1NCc1ccc(N2CCC(CO)CC2)cc1` it was 30.9%; in that of `CC(C)(C)CC1CCCN1Cc1nc(-c2ccco2)no1` (centres undefined), 76.2%; in that of `Cc1ccc(NC2CCN(C(=O)c3cccc4cccnc34)CC2)nn1`, 11.9%.

Consider `CN(C)c1ncc(I)c(C2CCCCN2C)n1` (centres undefined), for which the INHIBITION was -0.232%. In the case of `O=C(NCCC1CCCCO1)c1coc(COc2ccc(F)cc2)n1` (centres undefined) it was 77.8%.

`Cc1noc(C)c1-c1cccc(C2CCNCC2)n1`: the INHIBITION is 5.11%.

For the compound `Cc1nc(C2CCCN2CCS(C)(=O)=O)no1` (centres undefined), the INHIBITION is 26.55%. With `COc1ccc(-n2cc3nc(N)[nH]cc-3c2=O)cc1` the figure was 28.4%; with `CCCn1cc(-c2cc(C(=O)N(C)C)c3ccc(C)cc3n2)cn1`, 8.845%. Consider `Cn1ccnc1CN1CCC(c2nnc(Cn3cccn3)n2C)CC1`, for which the INHIBITION is recorded as 16.3%.

`CC(NC(=O)c1ccc(=O)n(C)c1)c1ccc(OCC2CC2)c(F)c1` (centres undefined): the INHIBITION is given as 40.97%.

For `O[C@]12CCNC[C@H]1CN(c1ccnc3ccccc13)CC2`, the INHIBITION was 56.7%. In the case of `CC(C)Oc1cccc(F)c1C(C(=O)O)N1CCCC1` (centres undefined) it was -41.4%; in that of `Cc1cnc(N2CCc3c(c(COc4cncnc4)nn3C)C2)nc1`, 53.9%. With `CCN1CCCN(C(=O)c2ccc(NC(=O)CC(C)C)c(C)c2)CC1` the figure was 76.6%; with `Cc1ccc(NC2CCN(C(=O)COc3cccnc3)CC2)nn1`, 44.6%.

As to `O=C(NCCNc1ccc(C(F)(F)F)cn1)c1ccc(Br)cc1`, the INHIBITION was found to be -18%.

As for `O=C(N1CCOCC1)N1C[C@H]2CN(Cc3nccs3)C[C@H]2C1`, the INHIBITION is recorded as 34.6%. With `Fc1ccc(-c2cnc(CN3CCn4c(nnc4C4CC4)C3)o2)cc1` the figure was 21.8%; with `CCn1ncc2c1CCCC2NCc1ccc2c(c1)OCCO2` (centres undefined), 1.51%.

For `C=C(C)Cn1nc(C)c(CN2CCN(C3CCCCC3)C(=O)C2)c1C`, the INHIBITION is reported as 13.85%. As for `CCOCC1CN(c2ccc(C)nn2)Cc2cnn(CC)c21` (centres undefined), the INHIBITION worked out at 48.4%. As to `CCCN1CCCC2(CCN(Cc3cncn3C3CCCC3)C2)C1=O` (centres undefined), the INHIBITION is 21.2%. In the case of `Cn1ccc(CN2CCC(CO)CC2)cc1=O` it was -10.8%. In the case of `CC1=Nc2c(c(=O)[nH]n2C(C)C)C(c2ccc3ncccc3c2)S1` (centres undefined) it was 80%; in that of `CN(C)C(=O)C1CCC2(CCN(C(=O)Nc3cccc(F)c3)CC2)O1` (centres undefined), 18.6%; in that of `Cc1nc2c(cc1C(=O)O)CCN(CC1CC1)CC2`, 74.9%. With `Cc1cnc(CN(C)C2CCN(Cc3sc(C)nc3C)C2)o1` (centres undefined) the figure was 21.6%; with `CS(=O)(=O)N1CCN(c2ccc3ccc(C(=O)NC4CC4)cn23)CC1`, 22.3%; with `CC(C)c1nccc(CN2CCC(O)(CN3CCCCC3)C2)n1` (centres undefined), 32.5%.

For the compound `CN(Cc1ccc(F)cc1F)Cc1cc2c(cc1Br)OCCO2`, the INHIBITION came out at 52.6%. With `CN1[C@H](Cn2cncn2)C[C@@H]2CN(Cc3cccc(C#N)c3)CC[C@@H]21`, the INHIBITION is listed as 20.1%. With `O=C(NCc1ccoc1)Nc1cc(C(F)(F)F)c[nH]c1=O` the figure was -45.5%; with `CCNC(=O)C(C)NC(=O)Nc1ccccc1SCC` (centres undefined), 5.17%. As to `Cc1ccc(-n2nc(C)c3c(C)cc(OCC(=O)NC(C)C)nc32)cc1`, the INHIBITION is 2.55%. Turning to `Cc1nsc(N2CCCN(C(=O)NCc3cc(C)on3)CC2)n1`, the INHIBITION is 45%. In the case of `O=C(NCc1ccccn1)[C@@H]1CC[C@@H]2[C@@H](CCN2c2ncc(F)cn2)O1` it was 40.4%. Turning to `Cc1nnc(SCC(=O)NCC(c2ccccc2Cl)N(C)C)s1` (centres undefined), the INHIBITION was -18.5%. In the case of `Cc1ccnc(C2CCN(S(=O)(=O)c3cn(C)cn3)CC2)n1` it was -10.5%; in that of `O=C(NCc1ccco1)[C@@]12CCO[C@@H]1CCN(C1CCC1)C2`, 29%; in that of `CCn1nc(Br)nc1Sc1ccccc1NC(C)=O`, 12.4%.
